From PubChem BioAssay (NCI)
The panel holds about 79,000 compounds, 15% with a hit somewhere; the sample as a whole holds those more often. The source made the active and inactive calls. Rule as the data show it: active = growth inhibition above about 70%; inactive = the rest.

What was measured:
[1] = NCI Yeast Anticancer Drug Screen. Data for the rad52 strain (AID 147);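 also: 0% = growth of vehicle-treated control cultures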; details: S. cerevisiae rad52 mutant growth inhibition, stronger effect = higher value
Outline: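 Measured: yeast growth inhibition. System: strain with a defined DNA damage repair alteration. Reference: vehicle-treated control cultures.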

[2] = NCI Yeast Anticancer Drug Screen. Data for the wt1 strain (AID 149);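 also: 0% = growth of vehicle-treated wt1 cultures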; details: S. cerevisiae wt1 strain (SPY 50644) growth inhibition, stronger effect = higher value
Outline: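 Readout: yeast growth inhibition, normalised to vehicle controls, in the wt1 strain exposed to test compounds.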

[3] = NCI Yeast Anticancer Drug Screen. Data for the mgt1 strain (AID 153); details: S. cerevisiae mgt1 mutant growth inhibition, stronger effect = higher value
Outline: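 After exposure of the mgt1 yeast mutant to compound, growth was measured and reported as inhibition compared with vehicle controls.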

[4] = NCI Yeast Anticancer Drug Screen. Data for the rad50 strain (AID 155);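 also: 0% = growth of vehicle-only cultures of the same strain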; details: S. cerevisiae rad50 strain growth inhibition, stronger effect = higher value
Outline: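 Compounds were tested on a yeast strain with an engineered DNA damage repair alteration; the reported value is growth inhibition normalised to vehicle treatment.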

[5] = NCI Yeast Anticancer Drug Screen. Data for the mec2-1 strain (AID 157); details: S. cerevisiae mec2-1 strain, stronger effect = higher value
Outline: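 Test agents were screened against the mec2-1 yeast strain, with defined DNA repair or cell cycle alteration. Growth was scored as inhibition against vehicle-only controls.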

[6] = NCI Yeast Anticancer Drug Screen. Data for the rad14 strain (AID 159);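 also: 0% = growth of vehicle-treated control cultures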; details: S. cerevisiae rad14 strain growth inhibition, stronger effect = higher value
Outline: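 Compound-treated yeast with a defined DNA-repair lesion; growth inhibition normalised to vehicle-treated cultures.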

[7] = NCI Yeast Anticancer Drug Screen. Data for the sgs1 mgt1 strain (AID 161);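 also: 0% = growth of cultures given vehicle only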; details: S. cerevisiae sgs1 mgt1 strain, stronger effect = higher value
Outline: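 Genetically altered yeast, compound exposure, growth inhibition relative to vehicle.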

[8] = NCI Yeast Anticancer Drug Screen. Data for the CLN2oe strain (AID 163);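 also: 0% = growth of vehicle-only control cultures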; details: S. cerevisiae CLN2oe strain, stronger effect = higher value
Outline: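 Here, growth inhibition in a cell-cycle-altered yeast strain after compound exposure was quantified against vehicle control growth.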

[9] = NCI Yeast Anticancer Drug Screen. Data for the bub3 strain (AID 167); details: S. cerevisiae bub3 mutant strain, stronger effect = higher value
Outline: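 Growth of a checkpoint-deficient yeast mutant is measured after compound exposure. Values represent inhibition relative to vehicle.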

[10] = NCI Yeast Anticancer Drug Screen. Data for the wt2 strain (AID 169);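 also: 0% = growth of vehicle-treated yeast cultures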; details: S. cerevisiae wt2 strain growth inhibition, stronger effect = higher value
Outline: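 Genetically defined yeast strains from a DNA-repair/cell-cycle panel were used. Compound-exposed yeast growth was measured, and the inhibition was calculated relative to vehicle treatment.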

[11] = NCI Yeast Anticancer Drug Screen. Data for the mlh1 strain (AID 171);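 also: 0% = growth of vehicle-treated control cultures of the same strain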; details: S. cerevisiae mlh1 strain growth inhibition, stronger effect = higher value
Outline: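 Here the genetically defined yeast mutant is grown with each compound, and the extent to which its growth falls below that of vehicle-exposed cells is reported.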

[12] = NCI Yeast Anticancer Drug Screen. Data for the sgs1 strain (AID 173);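 also: 0% = growth of vehicle-only control cultures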; details: S. cerevisiae sgs1 mutant, stronger effect = higher value
Outline: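 Relative growth inhibition, referenced to vehicle, was determined in a yeast strain with a defined alteration affecting DNA damage repair or cell cycle control after compound exposure.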

[13] = NCI Yeast Anticancer Drug Screen. Data for the mlh1 rad18 strain (AID 175); details: S. cerevisiae mlh1 rad18 strain growth inhibition, stronger effect = higher value
Outline: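 In this whole-cell yeast screen, a strain with altered DNA damage repair is challenged with compound, and its growth is measured against matched vehicle-treated controls.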

[14] = NCI Yeast Anticancer Drug Screen. Data for the rad18 strain (AID 177); details: S. cerevisiae rad18 mutant growth inhibition, stronger effect = higher value
Outline: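 Screen uses a yeast strain with a defined lesion in DNA damage repair; compound effect is read as loss of growth compared to untreated vehicle cultures.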

[15] = NCI Yeast Anticancer Drug Screen. Data for the rad50EPP+ strain (AID 151);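 also: 0% = growth of vehicle-treated control cultures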; details: S. cerevisiae rad50 mutant strain, stronger effect = higher value
Outline: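 One strain with a rad50 alteration (rad50EPP+) was compound-treated, its growth then compared to that of vehicle controls.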

[16] = NCI Yeast Anticancer Drug Screen. Data for the cln2 rad14 strain (AID 165);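 also: 0% = growth equal to vehicle treated cultures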; details: S. cerevisiae cln2 rad14 strain, stronger effect = higher value
Outline: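 Growth of compound-exposed yeast (cln2 rad14 genotype) measured and expressed as inhibition relative to vehicle.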

[17] = at 5.0 µM (retest, dose inferred, filed as 0.5)
[18] = at 50.0 µM (retest, dose inferred, filed as 5.0)

Measured: growth inhibition

O=[N+]([O-])c1cccc([N+](=O)[O-])c1S(=O)(=O)c1ccccc1
active: [1]; at 1.2 µM 87% | [1]; at 3.7 µM 93% | [1]; at 11.0 µM 97% | [1]; at 33.0 µM 98% | [1]; at 100.0 µM 97% | [2]; at 33.0 µM 89% | [2]; at 100.0 µM 93% | [3]; at 33.0 µM 93% | [3]; at 100.0 µM 94% | [4]; at 1.2 µM 83% | [4]; at 3.7 µM 91% | [4]; [17] 82% | [4]; at 11.0 µM 95% | [4]; at 33.0 µM 97% | [4]; [18] 87% | [4]; at 50.0 µM 82.8% | [4]; at 100.0 µM 96% | [5]; at 11.0 µM 87% | [5]; at 33.0 µM 96% | [5]; [18] 91% | [5]; at 50.0 µM 83.3% | [5]; at 100.0 µM 95% | [6]; at 33.0 µM 92% | [6]; at 100.0 µM 92% | [8]; at 33.0 µM 84% | [8]; at 100.0 µM 85% | [9]; at 33.0 µM 92% | [9]; [18] 88% | [9]; at 50.0 µM 77.6% | [9]; at 100.0 µM 81% | [10]; at 33.0 µM 90% | [10]; at 100.0 µM 94% | [11]; at 11.0 µM 76% | [11]; at 33.0 µM 97% | [11]; at 100.0 µM 95% | [12]; at 11.0 µM 75% | [12]; at 33.0 µM 95% | [12]; at 100.0 µM 94% | [13]; [18] 76% | [13]; at 50.0 µM 87.9% | [14]; at 11.0 µM 82% | [14]; at 33.0 µM 95% | [14]; at 100.0 µM 95%
inactive: [2]; at 1.2 µM 20% | [2]; at 3.7 µM 33% | [2]; at 11.0 µM 67% | [3]; at 1.2 µM 19% | [3]; at 3.7 µM 1% | [3]; at 11.0 µM 68% | [5]; at 1.2 µM 19% | [5]; at 3.7 µM 37% | [5]; [17] 14% | [6]; at 1.2 µM -13% | [6]; at 3.7 µM 0% | [6]; at 11.0 µM 59% | [7]; [17] 2% | [7]; [18] 33% | [7]; at 50.0 µM 65.1% | [8]; at 1.2 µM 7% | [8]; at 3.7 µM 4% | [8]; at 11.0 µM 52% | [9]; at 1.2 µM 0% | [9]; at 3.7 µM 8% | [9]; [17] 5% | [9]; at 11.0 µM 56% | [10]; at 1.2 µM 1% | [10]; at 3.7 µM 22% | [10]; at 11.0 µM 60% | [11]; at 1.2 µM -1% | [11]; at 3.7 µM 22% | [12]; at 1.2 µM 22% | [12]; at 3.7 µM 42% | [13]; [17] 41% | [14]; at 1.2 µM 17% | [14]; at 3.7 µM 30%

C=C(CN(C)C)C(=O)c1cc(C)ccc1C
inactive: [1]; at 1.2 µM 5% | [1]; at 3.7 µM 32% | [15]; at 1.2 µM 1% | [15]; at 3.7 µM 9% | [15]; at 11.0 µM 32% | [3]; at 1.2 µM 2% | [3]; at 3.7 µM 19% | [4]; at 1.2 µM 4% | [4]; at 3.7 µM 23% | [4]; [17] 24% | [5]; at 1.2 µM 17% | [5]; at 3.7 µM 38% | [5]; [17] 5% | [6]; at 1.2 µM 9% | [6]; at 3.7 µM 21% | [7]; [17] 50% | [8]; at 1.2 µM 10% | [8]; at 3.7 µM 22% | [8]; at 11.0 µM 40% | [16]; [17] 7% | [9]; at 1.2 µM 5% | [9]; at 3.7 µM 28% | [9]; [17] 61% | [10]; at 1.2 µM 3% | [10]; at 3.7 µM 16% | [12]; at 1.2 µM 16% | [12]; at 3.7 µM 40% | [13]; [17] 61% | [14]; at 1.2 µM 16% | [14]; at 3.7 µM 37%
active: [1]; at 11.0 µM 85% | [1]; at 33.0 µM 99% | [1]; at 100.0 µM 99% | [15]; at 33.0 µM 80% | [15]; at 100.0 µM 98% | [3]; at 11.0 µM 80% | [3]; at 33.0 µM 99% | [3]; at 100.0 µM 99% | [4]; at 11.0 µM 83% | [4]; at 33.0 µM 98% | [4]; [18] 99% | [4]; at 50.0 µM 99.4% | [4]; at 100.0 µM 99% | [5]; at 11.0 µM 86% | [5]; at 33.0 µM 99% | [5]; [18] 99% | [5]; at 50.0 µM 99.4% | [5]; at 100.0 µM 99% | [6]; at 11.0 µM 80% | [6]; at 33.0 µM 99% | [6]; at 100.0 µM 99% | [7]; [18] 99% | [7]; at 50.0 µM 99.5% | [8]; at 33.0 µM 98% | [8]; at 100.0 µM 98% | [16]; [18] 99% | [16]; at 50.0 µM 99.2% | [9]; at 11.0 µM 90% | [9]; at 33.0 µM 99% | [9]; [18] 99% | [9]; at 50.0 µM 98.8% | [9]; at 100.0 µM 99% | [10]; at 11.0 µM 75% | [10]; at 33.0 µM 99% | [10]; at 100.0 µM 99% | [12]; at 11.0 µM 86% | [12]; at 33.0 µM 99% | [12]; at 100.0 µM 99% | [13]; [18] 99% | [13]; at 50.0 µM 99.2% | [14]; at 11.0 µM 86% | [14]; at 33.0 µM 98% | [14]; at 100.0 µM 99%
